A549 tox: kills or reduces viability of A549 cells in Nrf2 counter-screen | A549 ARE-Fluc cells, CellTiter-Fluor viability, 18-24 h | Potency, µM (doses to about 46 µM), for inactives: top-dose activity change, negative = cytotoxicity, actives largely listed as inhibitors | hit rate 0.16% among 390,000; further: potency means the concentration at half of the fitted maximal effect; on the % scale 0 is the no-effect control and ±100 the full control effect
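A549 ARE_Fluc cells in 5% FBS OPTI-MEM were exposed to compounds in concentration-response for 18-24 h at 37 deg C. Viability was read by CellTiter-Fluor fluorescence (Ex 405/Em 525) after 30 min, before the luciferase read.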
IL2 activator: activators of IL-2; hit rate 0.065% among 360,000; IL-2 activation reporter assay, cell-based qHTS; stimulated with anti-CD3/CD4/CD28 beads; in transgenic mouse T cells; activation, % (series mostly up to about 46 µM); in the data active means activation above about 50%; inconclusive means mostly about 30% to 49%; further: 0% is about no effect
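Screening format: compound pinned onto unstimulated transgenic mouse T cells, 60 min incubation, then anti-CD3/anti-CD4/anti-CD28 bead stimulation for 18 hours at 37 degrees C, followed by EGFP and DsRed detection.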
Nrf2 inh: inhibitors of Nrf2 signaling; A549 ARE-Fluc reporter, luciferase luminescence, 18-24 h; Potency, µM (series often up to 46 µM), inactives show at the top dose activity change, negative = inhibition, usual class: inhibitors; hit rate 2.1% among 360,000; further: potency means the concentration at half of the fitted maximal effect; on the % scale 0 is the no-effect control and ±100 the full control effect; nearly all actives have a fitted effect of over 60% in size
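Nrf2 activity is the BugLite luminescence, read 15 min after reagent at room temperature, following CellTiter-Fluor cytotoxicity readout (30 min, 37C). Compound titrations were applied for 18-24 h to 5000 A549 ARE_Fluc cells/well in 5% FBS OPTI-MEM.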
Nrf2 activator: activates Nrf2 signaling. AREc32 ARE-luciferase reporter (MCF7-derived line), luminescence, 24 h. Potency, µM (titrated, usually from 46.1 µM), inactives show top-dose activation, hits mostly activators. hit rate 0.31% among 410,000; further: potency means the concentration at half of the fitted maximal effect; % of control where 0% means no effect; nearly all actives have a fitted effect of over 65% in size
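AREc32 cells carrying an ARE-driven firefly luciferase reporter were seeded at 1000 cells/well in OPTI-MEM with 5% FBS, then exposed to compound for 24 hr at 37 deg C. Luminescence was read with Steady-Glo after 30 min at RT.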
An asterisk follows results filed as active; ? = inconclusive; / = no result shown; [ ] = another dose, or the depositor's remark. Sampled rows, rich in hits. Any-hit rate of the full collection: about 2.3%. Unless noted, the call rests on the fitted dose curve; in most records, active means well fitted curve in the direction sought with a large enough effect; inconclusive means small, poorly fitted or top-dose-only effect, or another doubt; inactive means no such curve, though single readings can be large; an effect the other way counts as inactive or inconclusive.

SMILES | A549 tox | IL2 activator | Nrf2 inh | Nrf2 activator
Cc1csc2c(N3CCN(S(=O)(=O)c4ccc(Cl)cc4)CC3)ncnc12 | 5% | 0 | ? | -1%
COCCCNC(=S)N1CCN(c2nc(-c3ccccc3)cs2)CC1 | 1% | 0 | 12µM* | 3%
N#Cc1cccc(NC(=O)C2CCN(c3cnccn3)CC2)c1 | 7% | / | 0% | 2%
NC(=NCCc1c[nH]c2ccccc12)NS(=O)(=O)c1ccc(F)cc1 | 12% | -1 | -8% | 1%
O=S(=O)(/C=C/C=C/S(=O)(=O)c1ccccc1)c1ccccc1 | ? | -6 | 26µM* | -3%
CC(C)(C)OC(=O)N1CCC(c2nnc(SCc3ccccc3F)o2)CC1 | ? | / | 21µM* | 0%
COc1ccc(CN=Cc2[nH]c3ccc(Br)c(Cl)c3c2O)cc1 | 4% | 0 | / | ?
O=C(Nc1nnc(-c2ccncc2)s1)C1CCCO1 (configuration not stated) | 16% | 1 | ? | 0%
CCc1cccc(C)c1NC(=O)CN1C(=O)C2(SCC(=O)N2c2cccc(F)c2)c2ccccc21 (configuration not stated) | -3% | / | -7% | -1%
O=C(OCC#CCSc1nnc(-c2cccc3ccccc23)o1)c1ccc(C(F)(F)F)cc1 | -6% | / | 1% | /
Cc1cccc(N2CCN(S(=O)(=O)c3ccc4c(c3)C(C(C)C)C(=O)N4)CC2)c1C (configuration not stated) | -2% | / | 13µM* | 0%
O=C(Nc1cc(Cl)cc(Cl)c1)N1CCN(C(=O)C2CCCO2)CC1 (configuration not stated) | 6% | -1 | 16µM* | 1%
CC(=O)NC(c1ccc2ccccc2c1)c1ccc2cccnc2c1O (configuration not stated) | -20% | -2 | 15µM* | 0%
Cc1nccc(-c2sc(-c3cccs3)nc2C)n1 | -12% | -1 | 7% | 13µM*
CSc1cccc(NC(=O)C2CCN(S(=O)(=O)c3ccc(F)cc3)CC2)c1 | -6% | 0 | 15µM* | 1%
O=C(c1cc(COc2ccc3ncccc3c2)on1)N1CCC[C@H]1CO | -20% | 0 | 9.2µM* | 2%
Cc1ccc(CNC(=O)c2nn(C)c3c2CS(=O)(=O)c2ccccc2-3)cc1 | 2% | -1 | 19% | -1%
Cc1ccc(-c2nnc(Nc3cccc(O)c3)c3ccccc23)cc1S(=O)(=O)N1CCOCC1 | ? | / | 16µM* | 7%
O=C(Nc1ccc(S(=O)(=O)Nc2ncccn2)cc1)c1cc(=O)c2ccccc2o1 | 1% | / | 5% | -1%
COC(=O)c1ccc(OC)c(CSc2nnc(COc3ccc(OC)cc3)o2)c1 | / | -1 | 13µM* | 1%
CC[n+]1c(C=C2C=C(C)OC(C)=C2)sc2ccccc21 | 2.9µM* | 4 | 0.73µM* | 22%
Cc1cc2c(cc(C(=O)OC(C(=O)NC3CCCCC3)C(C)C)n2C)o1 (configuration not stated) | -12% | -1 | 21µM* | 2%
COc1ccccc1NC(=O)Cn1c(=O)n(Cc2cccs2)c(=O)c2cccnc21 | -4% | / | -11% | 1%
CCOc1ccccc1CNC(=O)c1ccc(Cn2c(SCc3ccccc3)nc3cccnc32)cc1 | -16% | / | 21µM* | 6%
O=C(N/N=C/C(Cl)=C/c1ccccc1)c1cnccn1 | -3% | 0 | ? | 11µM*
SMILES | A549 tox | IL2 activator | Nrf2 inh | Nrf2 activator
Cc1ccc(-c2nc(NC(=O)c3nn(C)cc3[N+](=O)[O-])sc2C)cc1C | -21% | -1 | 26µM* | ?
Cc1nc2cc(NS(=O)(=O)c3ccccc3F)ccc2s1 | 0% | 0 | -11% | 0%
Cc1ccc(C(=O)C[n+]2cc(-c3ccc(C)cc3)n3c2CCCCC3)cc1 | -3% | -1 | ? | 2%
COc1ccc(OC)c(-c2nnc3n2N=C(c2ccc(OC)c(OC)c2)CS3)c1 | -5% | -2 | ? | 3%
Cn1c(=O)n(C)c2cc(NC(=O)COc3ccc(Cl)cc3)ccc21 | 1% | 2 | 16µM* | 2%
COc1cccc(OCC(=O)Nc2nnc3n2CCS3)c1 | 1% | / | / | -1%
O=C(Nc1ccc(Cl)cc1)N1CCN(c2ccccc2)CC1 | -6% | 1 | -19% | 2%
CC(CC(=O)Nc1cccc(S(=O)(=O)N2CCCCC2)c1)c1ccccc1 (configuration not stated) | ? | 1 | 13µM* | -1%
Cc1ccc2oc(-c3ccc(C)c(NC(=O)c4ccc(N5CCC(C)CC5)c([N+](=O)[O-])c4)c3)nc2c1 | 13% | / | ? | 2%
CC1Cc2ccccc2N1C(=O)CN1CCC(n2nnc3cc(C(F)(F)F)ccc32)CC1 (configuration not stated) | ? | -3 | 16µM* | 4%
O=C1NC(=S)S/C1=C/c1ccc(N2CCOCC2)o1 | 21µM* | 1 | 19% | ?
COc1ccc(-n2cnc3c(c2=N)C(c2cccc(OC)c2)c2c(ccc4ccccc24)O3)cc1 (configuration not stated) | -4% | / | ? | /
Cn1cnc(C(=O)NCc2ccc(CNC(=O)OC(C)(C)C)cc2)c1C(=O)NCc1ccc(CNC(=O)OC(C)(C)C)cc1 | 1% | -5 | 18µM* | 0%
CCOc1ccc(-n2c(=O)c3c(C)c(C)sc3n(CC(=O)C(C)(C)C)c2=O)cc1 | -17% | / | -3% | 0%
Cc1c(C)c2c(cc(C)c3c(-c4ccccc4)coc32)oc1=O | 1% | / | 10% | 0%
Cc1ccc(Cn2ncc3c(N4CCOCC4)ncnc32)cc1 | -5% | -2 | 2% | 0%
COc1ccc(N2CCN(S(=O)(=O)CCNC(=O)c3ccc(OC(C)C)cc3)CC2)cc1 | -6% | / | / | 0%
Nc1cccc(S(=O)(=O)N2CCN(S(=O)(=O)c3c(F)cccc3F)CC2)c1 | -3% | / | 3% | /
CCn1c(CN2CCOCC2)nc2cc(NC(=O)c3ccc([N+](=O)[O-])cc3)ccc21 | 0% | / | 9.2µM* | -1%
COc1ccccc1NS(=O)(=O)c1ccc(Cl)c(NC(=O)c2sc3cc(Cl)ccc3c2Cl)c1 | 7% | 0 | 4% | 0%
O=C(N/N=C/C(Br)=C/c1ccccc1)c1ccccc1F | 3% | -5 | ? | 13µM*
Cc1ccc(S(=O)(=O)NC23CC4CC(CC(C4)C2)C3)cc1 | 1% | 0 | -15% | -1%
CN(C)/N=C/C=C1\CCC/C(=C/c2cccs2)C1=O | 0% | 1 | ? | 10µM*
COc1cc(CNc2ccc(O)cc2)cc(Br)c1OCc1ccccc1F | 15µM* | -2 | 5.2µM* | 17%
COc1ccc(NC(=O)c2ccc3c(=O)n4c(nc3c2)CCCCC4)cc1 | -10% | -2 | -3% | 2%
Cc1ccc(S(=O)(=O)N(CC(=O)NC2CCCCCC2)c2ccccc2F)cc1 | 0% | -1 | -11% | 2%
CN(Cc1ccccc1)S(=O)(=O)c1ccc2[nH]c3c(c2c1)CCCCC3 | 2% | / | 16µM* | 3%
O=C(Nc1cc(-c2nc3ncccc3o2)ccc1Cl)c1cccs1 | -8% | -1 | -2% | 6.3µM*
